# Screening results from PubChem.
# Smad3 inh: Smad3/FoxH1 peptide binding inhibitors, primary screen, biochemical, TR-FRET. inhibition, % at 25 µM. TR-FRET Smad3/Dy647-FoxH1 peptide binding, europium anti-His. 0.29% of 88,000 active. Mothers against decapentaplegic homolog 3 (Homo sapiens), P84022;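 active = compounds that reduce the energy-transfer binding signal between the protein and its labelled peptide by more than half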;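 also: 0% = Smad3 plus labelled peptide maximal FRET and 100% = peptide-only background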
# ERb SRC1 inh: inhibitors of ERβ-SRC1 coactivator interaction, primary screen, biochemical, TR-FRET, ERβ LBD, SRC-1 peptide; Estrogen receptor beta (Homo sapiens), Q92731; TR-FRET ER-beta LBD / SRC1-Cy5 peptide binding; receptor agonist-loaded with 1 µM estradiol; inhibition, % at 25.6 µM; 1.3% of 86,000 active;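 active = compounds whose percent inhibition of the receptor-coactivator binding signal exceeds about 50% in the single-dose screen, limit read from the data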;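 also: 0% = receptor plus peptide wells without compound and 100% = peptide-only wells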
# Target sequence (Q92731 whole entry, looked up, the tested form may be a part): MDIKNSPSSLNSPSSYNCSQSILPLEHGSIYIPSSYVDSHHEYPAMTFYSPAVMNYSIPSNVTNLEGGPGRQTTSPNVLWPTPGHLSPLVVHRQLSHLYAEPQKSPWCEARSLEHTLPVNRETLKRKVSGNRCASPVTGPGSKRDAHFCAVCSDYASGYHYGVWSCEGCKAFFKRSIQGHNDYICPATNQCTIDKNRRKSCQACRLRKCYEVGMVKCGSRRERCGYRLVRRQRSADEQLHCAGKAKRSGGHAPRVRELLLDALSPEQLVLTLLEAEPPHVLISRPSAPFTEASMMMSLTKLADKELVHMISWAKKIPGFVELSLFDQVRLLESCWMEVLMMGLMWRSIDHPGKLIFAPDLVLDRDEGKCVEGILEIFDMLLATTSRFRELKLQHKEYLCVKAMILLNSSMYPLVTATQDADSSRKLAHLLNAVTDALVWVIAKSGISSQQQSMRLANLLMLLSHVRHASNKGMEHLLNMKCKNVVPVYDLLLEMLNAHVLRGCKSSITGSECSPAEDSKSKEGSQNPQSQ
# ERa SRC1 pot: enhancers of ERα–SRC-1 coactivator binding, primary screen, biochemical, TR-FRET, ERα LBD, low estradiol | Estrogen receptor (Homo sapiens), P03372 | TR-FRET ERalpha-LBD/SRC-Cy5 coactivator binding, 2 h; 100 = basal binding, no effect | coactivator binding (% of control), % at 25.6 µM | 1.3% of 86,000 active; in the data active = activity above about 200%;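 also: binding measured in presence of low estradiol as agonist stimulus; 0% = peptide alone without receptor and 100% = receptor with peptide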
# ERa SRC1 inh: ERα–SRC-1 coactivator interaction inhibitors, primary screen, biochemical, TR-FRET, ERα LBD, estradiol-bound. inhibition, % at 25.6 µM. 1.7% of 86,000 active. Estrogen receptor (Homo sapiens), P03372. TR-FRET ER-alpha LBD / SRC-1 peptide. AID 629, 2007; in the data active = inhibition above about 50%;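 also: 0% = receptor plus peptide control and 100% = peptide only without receptor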
# * marks the source's active call; other numbers are inactive results; . = no result shown; [ ] = remark or other dose. Hits are enriched below; roughly 3.7% of the tested compounds scored in any of these assays.
SMILES,Smad3 inh,ERb SRC1 inh,ERa SRC1 pot,ERa SRC1 inh
Cc1ccc(-c2c3c(nc4sc(C(N)=O)c(N)c24)CCC3)cc1,2.0,-10.6,75.3,4.9
Nc1ncnc2c1ncn2[C@H]1O[C@@H](CO)[C@H](O)[C@H]1N,-12.2,.,.,.
COc1ccc(/C=N/N2C(=O)CSC2=S)cc1,2.5,1.1,102.1,-6.9
O=C(COC(=O)C1CC2C=CC1C2)NCc1ccco1 (stereo unspecified),12.4,56.6*,162.3,72.3*[fluorescence artefact?]
Cn1c(=O)cc(SCC(=O)NCC2CCCO2)c2ccc(Cl)cc21 (stereo unspecified),50.5*[fluorescence artefact?],5.0,104.2,3.1
CCOc1ccc2nc(Nc3nc(CSc4nnnn4-c4ccccc4)cc(=O)[nH]3)nc(C)c2c1,-7.7,39.4,215.6*[fluorescence artefact?],70.1*[fluorescence artefact?]
COC(=O)CSc1ncnc2c1sc1nc(N3CCOCC3)c3c(c12)CCCC3,8.6,35.8,391.3*[fluorescence artefact?],12.1
COc1ccccc1NC(=O)CSC(N)=O,0.1,-12.9,98.1,2.0
COc1ccc(C)cc1NC(=O)c1cc2c(CO)cnc(C)c2oc1=N,48.7,14.2,239.2*[fluorescence artefact?],-28.2
CCC(=O)Nc1nc2c(OC)ccc(OC)c2s1,3.1,-12.7,93.8,-2.4
CC1(C)Cc2c(ccc3ccccc23)C(c2cc3ccccc3oc2=O)=N1,6.0,18.3,72.8,59.5*[fluorescence artefact?]
O=c1c2c(-c3ccco3)csc2nc(SCc2cn3cccnc3n2)n1-c1ccccc1,8.0,28.4,81.2,67.2*[fluorescence artefact?]
Nc1c(Cl)cc(Cl)cc1C(=O)OCC(=O)NC1CC1,4.3,55.1*,59.2,39.7
COc1cccc(-c2nc(CS(=O)(=O)CC(=O)Nc3c(C)cccc3C)c(C)o2)c1,-1.1,12.9,183.5,16.5
Cc1nn(C)c(C)c1N=Cc1c(O)ccc2ccccc12,8.4,67.6*[fluorescence artefact?],95.7,-3.9
O=C(CSc1ccc2nnc(-c3ccc(Cl)cc3)n2n1)N1CCc2ccccc21,-0.8,17.7,175.3,13.5
Cc1cc(C)n(-c2nc(N(c3ccccc3)c3ccccc3)nc(-n3nc(C)cc3C)n2)n1,1.0,12.6,128.9,32.9
O=C(Nc1cnn(Cc2ccc(Cl)cc2Cl)c1)c1noc2c1CCCC2,7.9,-7.4,105.7,11.1
Clc1ccc(-c2nnc3sc(Cc4cccs4)nn23)cc1,5.6,32.6,83.4,34.9
CN(C)c1ccc(NC(=O)CN2C(=O)CC(c3ccccc3)=Nc3ccccc32)cc1,4.5,65.9*[fluorescence artefact?],38.5,93.4*[fluorescence artefact?]
N#Cc1c(/N=C/c2ccco2)sc2c1CCC2,-7.9,4.7,103.8,-3.7
OC(COc1ccc(C2C=CCC2)cc1)CN1CCCCC1 (stereo unspecified),66.9*,62.7*[fluorescence artefact?],262.7*[fluorescence artefact?],37.3
Cc1ccc(-n2nc3c(c2NC(=O)c2cccs2)CSC3)cc1,8.8,6.3,153.9,12.1
Cc1cccc(CN2CCCC(C(=O)N3CCc4ccccc4C3)C2)c1 (stereo unspecified),-4.2,-6.6,93.8,-13.5
O=C1CC(c2ccc(F)cc2)Cc2nc(NCC3CCCO3)ncc21 (stereo unspecified),1.7,-10.0,93.3,59.8*
SMILES,Smad3 inh,ERb SRC1 inh,ERa SRC1 pot,ERa SRC1 inh
CCOc1cc(/C=N/O)cc(Cl)c1OC,5.8,-13.9,95.5,-6.6
C=CCn1c(SCc2ccc(C#N)cc2)nnc1-c1ccc(C)cc1,1.1,-9.3,95.6,-7.4
COc1ccc(CNC(=O)COC(=O)c2cnccn2)cc1,24.0,-3.8,93.2,-11.7
COc1ccc(NC(=O)CCC(=O)Nc2nnc(C(F)(F)F)s2)c(OC)c1,20.5,-2.1,93.6,-6.0
Cc1cc(C)nc(NC2=NCCN2C(=O)Nc2ccc(Cl)c(Cl)c2)n1,10.0,14.3,970.5*,-53.8
CCOc1ccc(Cn2c(C)nc([N+](=O)[O-])c2SCC(O)CCl)cc1[N+](=O)[O-] (stereo unspecified),4.2,-9.2,74.8,2.3
COc1ccc2[nH]c(=O)c(CN(Cc3ccc4c(c3)OCO4)C(C)=O)cc2c1,10.6,-16.5,96.9,-37.0
CCCN(CCC)S(=O)(=O)c1ccc(NC(=O)COc2ccccc2)cc1,-1.6,2.6,122.6,6.5
COc1ccc2c(=O)c3c(=O)n(Cc4ccco4)c(-c4ccco4)nc3oc2c1,15.4,60.3*,48.8,75.2*[fluorescence artefact?]
Cn1ncc2c(Nc3ccc4ccccc4c3)ncnc21,12.8,-0.4,112.3,1.8
COc1ccc(OCC(=O)Nc2cc(-c3nn4c(C)nnc4s3)ccc2C)cc1,-212.9,12.3,275.9*[fluorescence artefact?],20.1
CCc1ccccc1NS(=O)(=O)c1ccc(SC)cc1,-2.3,3.0,36.1,66.3*[fluorescence artefact?]
CCN(CC)C(=O)C1CC(=O)N(c2ccc(F)c(Cl)c2)C1 (stereo unspecified),-16.4,66.9*[fluorescence artefact?],101.3,4.4
COc1ccc(-n2c(=O)c3ccccc3n(CC(=O)NC3CCCCC3)c2=O)cc1,5.2,9.8,109.4,-2.8
COc1ccccc1NC(=O)COc1ccc(C(=O)OCC(=O)N2CCCC2=O)cc1OC,0.4,12.0,349.0*[fluorescence artefact?],-5.5
CCc1nnc(NC(=O)CSc2nc3c(cc2C#N)CCCC3)s1,-127.4,-10.0,510.4*[fluorescence artefact?],-19.6
CN(Cc1cccc2ccccc12)Cc1cccc2ccccc12,9.6,.,.,.
O=C(c1ccc2c(=O)n(Cc3ccc4c(c3)OCO4)c(=S)[nH]c2c1)N1CCCCC1,-12.0,-8.7,97.2,-18.5
Cc1cc(C)n(C(=O)c2cc3c(s2)CCCC3)n1,6.1,-5.8,101.1,-1.6
CN(C)/C=C(/C#N)C(=O)c1cccc(Oc2ccc(C(C)(C)C)cc2)c1,-6.4,3.8,64.7,12.1
CCC(C)(C)n1nnnc1C(c1cc2ccc(OC)cc2[nH]c1=O)N1CCc2ccccc21 (stereo unspecified),-5.2,6.4,256.2*,18.8
O=C(NCSc1ccnc(SCNC(=O)c2ccccc2)n1)c1ccccc1,-5.1,10.3,252.2*,-6.3
O=C(O)CNC(=O)[C@H]1NC(C(F)(F)F)(C(F)(F)F)OC1(C(F)(F)F)C(F)(F)F,-4.0,.,.,.
COc1ccc(-c2nnc3sc(CN4C(=O)c5ccccc5C4=O)nn23)cc1,-30.2,8.2,226.7*,16.2
CC(C)=CCC/C(C)=C/CO,0.7,.,.,.
SMILES,Smad3 inh,ERb SRC1 inh,ERa SRC1 pot,ERa SRC1 inh
COC(=O)c1cn(NC(=O)c2cc(OC)cc(OC)c2)c(=O)c2ccccc12,-2.3,14.1,179.8,23.6
COc1ccc(NC(=O)CSc2nc3c(cc2C#N)CN(C)CC3)cc1,4.5,56.5*,33.7,93.1*[fluorescence artefact?]
Nc1nc2c(c(=O)[nH]1)CN(c1ccc(S(N)(=O)=O)cc1)CN2,24.0,.,.,.
CCC(=O)Nc1ncnc2ncn(C(=O)CC)c12,1.2,.,.,.
C/C(N[O-])=C(\C)[N+]([O-])=[Rh][Cl].CC(=N\[O-])/C(C)=N/[O-].NC(N)=[SH+],-2.1,.,.,.
Cc1ccc(-n2c(SCc3cc(=O)n4ccsc4n3)nnc2-c2cccnc2)c(C)c1,14.8,62.3*,120.3,75.2*[fluorescence artefact?]
C[C@@]12CC[C@H]3c4ccc(O)cc4CC[C@@H]3[C@H]1C/C(=N\O)[C@H]2O,20.4,.,.,.
Cc1cc(C)n(-c2nc(Nc3ccccc3)nc(-n3nc(C)cc3C)n2)n1,17.2,55.4*[fluorescence artefact?],248.2*,62.9*[fluorescence artefact?]
O=C(O)C/C(=C/c1ccco1)C(=O)O,5.9,.,.,.
O=c1c2cc(N3CCOCC3)ccc2[nH]c(=S)n1Cc1cccc(Cl)c1,-30.9,-0.5,127.3,2.9
O=C(Nc1nc(=O)c2ccccc2s1)c1ccc(F)cc1,-16.3,52.3*[fluorescence artefact?],188.4,48.6
O=C(COc1ccc(-c2ccccc2)cc1)N1CCN(S(=O)(=O)Cc2ccccc2)CC1,-4.4,3.9,101.8,9.4
CSc1ccc(S(=O)(=O)Nc2ccc(F)cc2)cc1,22.7,-1.4,30.8,67.0*[fluorescence artefact?]
